The source of these data is the supplement of paper PMC13380429.

The first assay relates to Vero E6 infected with SARS-CoV-2. Kind of assay: morphology score (similarity to uninfected cells); higher = more like uninfected cells. Particulars: 24 h.
As to `c1ccc2c(c1)CCC[C@H]2Nc1nc2ccccc2[nH]1` (10 µM), the morphology score amounted to 0.268.
Same read-out and setting: then `CC(=O)CCCCn1c(=O)c2c(ncn2C)n(C)c1=O` [pentoxifylline] (10 µM), with 0.0323; and `C1CCC2(CC1)CCNCC2` [4,4-pentamethylenepiperidine] (10 µM), with -0.0731.
On the same count and under the same terms, to `CNC(=C[N+](=O)[O-])NCCSCc1ccc(CN(C)C)o1` [ranitidine] (10 µM) belongs -0.0967.
`N#Cc1ccc(-c2ccc(S(=O)(=O)Nc3cccc(N)n3)cc2)cc1` (10 µM) had a morphology score of -0.0328.
The same measure, in the same setting: then `CC1=CC[C@@H](C(C)(C)O)C[C@@H]1O` [sobrepin] (10 µM), with -0.0987; and `CN(C)CC(=O)Nc1ccc2[nH]c(=O)c3ccccc3c2c1` (10 µM), with 0.202.

The test system is the same in a further assay. The assay is described as follows: SARS-CoV-2 infection rate relative to infected DMSO; higher = more infection, active = 60 or less. The note with it: 24 h.
Take `CC1=CC(=C(c2ccc(N)cc2)c2ccc(N)cc2)C=CC1=N` [basic-fuchsin] (0.833333 µM): the SARS-CoV-2 infection rate was 97.5% (inactive).
On the same count and under the same terms, then `CCCCC1CCC(c2nc(-c3ccncc3)no2)CC1` (stereo not drawn) (10 µM), with 104% (inactive).
On the same count and under the same terms, then `CC(C)(CO)CCCCCCC(C)(C)CO` [gemcadiol] (10 µM), with 98.5% (inactive); and `CC(C)C(=O)Oc1ccc(CO)cc1[C@H](CCN(C(C)C)C(C)C)c1ccccc1` [fesoterodine] (10 µM), with 108% (inactive).
On the same count and under the same terms, then `O=C(c1cn(Cc2cncn2Cc2ccc(Br)cc2)cc1-c1cccc2ccccc12)N1CCOCC1` (0.833333 µM), with 94.5% (inactive); and `CC1(C)S[C@@H]2[C@H](NC(=O)[C@H](C(=O)O)c3ccsc3)C(=O)N2[C@H]1C(=O)O` [ticarcillin] (10 µM), with 97.5% (inactive).
